# Assay results published in the supplement of paper PMC6522484.
# ± gives the standard deviation of the averaged measurements.
# Tested on: DLD1
# Assay: cell viability (CellTiter-Glo) relative to plate median (fraction of plate median); higher = more viable cells
# Conditions: 5 µM; treatment time 24 h; reporter: 7TFP
# In short: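 Colorectal cancer cell lines stably transduced with lentiviral TCF/Wnt firefly luciferase reporters (7TFP or TCF4/Wnt) were seeded in 384-well plates. 24 h later they received library compounds at a final 5 µM for 24 h. Parallel plates were read for firefly luciferase or CellTiterGlo luminescence on a Tecan F500 reader. Each well's signal was normalised to the plate median (webcellHTS2, additive, no log transformation), and the mean of two independent replicates is reported.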
row,SMILES,cell viability
1,CN1CCCN=C1COC(=O)C(O)(c1ccccc1)C1CCCCC1 (stereo not drawn),1 ± 0.15
2,Cc1ccc(S(=O)(=O)NC(=O)NN2CCCCCC2)cc1,0.911 ± 0.047
3,CC[C@H]1C(=O)OC[C@@H]1Cc1cncn1C,0.942 ± 0.097
4,Nc1ccc(C(=O)Oc2ccccc2)c(O)c1,1.05 ± 0.096
5,CC(=O)C1=C(CO)C(=O)c2cccc(O)c2C1=O [Bhimamycin E],1.05 ± 0.042
6,O=C1NC(Cc2ccc(O)cc2)C(=O)N2CCCC12 (stereo not drawn) [Cyclo(tyrosylprolyl)],0.935 ± 0.0085
7,COc1cccc2c1C(=O)c1c(O)c3c(c(O)c1C2=O)C[C@@](O)(C(=O)CO)C[C@@H]3O[C@H]1C[C@H](N)[C@@H](O)[C@H](C)O1,1.03 ± 0.028
8,CCCCCc1c2c(cc(O)c1C(=O)O)OC(=O)c1c(cc(OC)cc1C(=O)CCCC)O2,0.958 ± 0.036
9,CC1CCC2(OC1)OC1CC3C4CCC5C[C@@H](O)CCC5(C)C4=CCC3(C)C1[C@@H]2C (stereo partly drawn) [3beta-HYDROXYISOALLOSPIROST-9(11)-ENE],1.02 ± 0.021
10,COc1ccc2c(c1)OCC(Cc1ccc(OC)c(OC)c1)C2=O (stereo not drawn),0.995 ± 0.05
11,CC(C)=CCc1c2c(c3occ(-c4ccc(O)c(O)c4)c(=O)c3c1O)C=CC(C)(C)O2,0.997 ± 0.033
12,CC(=O)Oc1cc(C)c2c(c1C(OC(C)=O)OC(C)=O)Oc1c(c(C)c(OC(C)=O)c3c1C(OC(C)=O)OC3=O)OC2=O (stereo not drawn),0.969 ± 0.044
13,COc1cc([C@@H]2c3cc4c(cc3[C@@H](O[C@@H]3O[C@@H]5CO[C@@H](c6cccs6)O[C@H]5[C@H](O)[C@H]3O)[C@H]3COC(=O)[C@H]23)OCO4)cc(OC)c1O,0.946 ± 0.047
